In PubChem BioAssay AID1490 (National Center for Advancing Translational Sciences (NCATS), 2009):
Hit rate of the full screen: of about 310,000 compounds, about 11,000 (3.5%) were called active. Not shown: some 4% with an inconclusive outcome. The list comes from a sample in which actives are over-represented; it also holds similar structures and randomly drawn compounds. Values without a mark were called inactive. The call rests on the fitted dose curve; in most records, active means well fitted inhibition curve with a large enough effect; inconclusive means small, poorly fitted or top-dose-only effect, or another doubt; inactive means no such curve, though single readings can be large or run the other way.

These molecules were tested against 4'-phosphopantetheinyl transferase ffp (Bacillus subtilis) (UniProt Q9F4F7) (assay: qHTS Assay for Inhibitors of Bacillus subtilis Sfp phosphopantetheinyl transferase (PPTase)). Conditions: Biochemical Sfp PPTase activity.
How it was run: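 Fluorescence-quenching assay with 15 nM Sfp, 5 uM rhodamine-CoA and 12.5 uM BHQ-2-labelled ybbR peptide in pH 7.6 Hepes/MgCl2 buffer. Enzyme was pre-incubated with compound for 15 min at room temperature. Rate was taken from the 30-min fluorescence change (525/598 nm).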
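Further: the enzyme is Sfp with the accession as filed and its product quenches rhodamine fluorescence.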
Potency means the concentration at half of the fitted maximal effect.
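Wherever largest response in the series, negative = inhibition is given: 0% = enzyme reaction without inhibitor and -100% = no enzyme wells.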

In order of falling largest response in the series, negative = inhibition:
1. C=CCOC(=O)C1=C(C)NC(C)=C(C(=O)OCC=C)C1c1cccs1  24.6%
2. COc1ccc(CC(=O)N/N=C/c2cc([N+](=O)[O-])cc(Br)c2O)cc1  23.5%
3. Nc1ncn(C2OC(CO)C(O)C2O)c(=O)n1 (configuration not stated)  21.6%
4. CCC1Sc2ccc(S(=O)(=O)CCC(=O)NCc3cccs3)cc2NC1=O (configuration not stated)  20.6%
5. CC(=O)OCC1OC(C#CCCCc2ccccc2)C=CC1OC(C)=O (configuration not stated)  17.9%
6. O=c1[nH]c(SCc2ccccc2)nnc1-c1ccccc1  15.9%
7. CN1C(=O)C(CC(=O)Nc2ccccc2)S/C1=N/c1nccs1 (configuration not stated)  15.1%
8. CCC(C)(C)NC(=O)C1c2ccccc2Oc2ccccc21  14.9%
9. CC(=O)NCC(=O)N1CCC(n2nccc2NC(=O)CCCc2ccccc2)CC1  13.4%
10. CN(CC(=O)Nc1c(Cl)cccc1Cl)C(=O)c1ccncc1  13.1%
11. CCOc1cc(-c2noc(CCCC(=O)NC3CCCCC3)n2)ccc1OC  13%
12. Fc1ccc(COc2ccc(-c3nnco3)cc2)cc1  12.8%
13. Cc1ccnc(N2CCCC(C(=O)NC3CC3)C2)n1 (configuration not stated)  12.1%
14. Cc1cc(C(F)(F)F)nn1-c1nc(-c2ccco2)cc(C(F)(F)F)n1  11.9%
15. O=C(Nc1c2c(nn1-c1ccccc1)CS(=O)(=O)C2)C1CCCC1  11.4%
16. CCOC(=O)CNc1nc(Cl)nc(Nc2ccc(OC)cc2OC)n1  11.3%
17. Cc1cc(=O)oc2c(C)c(OCC(=O)NCCc3ccc(S(N)(=O)=O)cc3)ccc12  11%
18. Cc1ccc(C(=O)NCCNC(=O)c2ccccc2)cc1  10.8%
19. Cc1cccc(OCc2ccc(C(=O)Nc3ccc(F)cc3)cc2)c1  10.4%
20. CC(C)=CCCC(C)CN1CCC(n2nccc2NC(=O)c2ccccc2)CC1 (configuration not stated)  9.72%
21. CCN(CC(=O)NCCCN1CCOCC1)S(=O)(=O)c1cc(Cl)ccc1Cl  9.56%
22. COC(=O)CNC(=O)c1cc(-c2ccncc2)nc2ccccc12  8.93%
23. CCOc1ccc(CN(C)C(=O)c2ccc(=O)[nH]c2)cc1  8.69%
24. CSc1nc2ccc(S(=O)(=O)N3CCc4ccccc43)cc2s1  7.95%
25. CC(C)(C)C(=O)NC(NC(=S)Nc1ccc(S(N)(=O)=O)cc1)C(Cl)(Cl)Cl (configuration not stated)  7.73%
26. CCN(CC)CCN(C(=O)c1ccc(S(=O)(=O)N2CCOCC2)cc1)c1nc2cc3c(cc2s1)OCCO3  7.56%
27. Cc1ccnc(SCC(N)=O)n1  7.56%
28. NS(=O)(=O)c1ccc(CCNC(=O)Nc2ccc(Cl)cc2)cc1  7.27%
29. COc1ccccc1N1CCN(S(=O)(=O)c2ccc3c(c2)NC(=O)CS3)CC1  7.23%
30. CC(=O)N1CCN(c2ccccc2NC(=S)NC(=O)c2cc3ccccc3o2)CC1  7.22%
31. CCc1ccc(NC(=O)C(=O)NNC(=O)c2cccs2)cc1  6.91%
32. CC(=O)NS(=O)(=O)c1ccc(N/C(N)=N/c2nc(C)cc(C)n2)cc1  6.28%
33. CCC(C)NC(=O)C1c2ccccc2Oc2ccccc21 (configuration not stated)  5.93%
34. COc1cc(OC)cc(C(=O)NCCCn2ccnc2)c1  5.91%
35. Cc1ccc2nc(N(CCN(C)C)C(=O)C3=COCCO3)sc2c1  5.53%
36. CS(=O)(=O)Nc1cccc(C2=NN(C(=O)c3cccc(F)c3)C(c3cccs3)C2)c1 (configuration not stated)  4.93%
37. COc1ccc(C)cc1N(CC(=O)NC(C)c1ccccc1)S(C)(=O)=O (configuration not stated)  4.53%
38. COCCn1c(SCC(=O)N2CCCCCC2)nc2c(c1=O)SCC2  4.45%
39. CSc1nnc2ccc(-c3ccc(C)cc3)nn12  4.27%
40. O=C(Nc1cccc(Cl)c1)OCc1ccccn1  3.07%
41. Cc1ccc(C(=O)NC23CC4CC(CC(C4)C2)C3)c(Cl)c1  2.46%
42. COc1cc(NS(=O)(=O)c2ccc(NC(=S)NC(=O)c3ccc(Br)cc3)cc2)ncn1  1.72%
43. CCCOc1cccc(C(=O)NCCCNC(=O)c2cccnc2)c1  1.7%
44. COC(=O)c1ccc2c(=O)n(CCN3CCOCC3)c(SCC(=O)Nc3cccc(OC)c3)nc2c1  0.982%
45. NC(=O)c1oc2ccccc2c1NC(=O)Cc1ccccc1  0.75%
46. COc1cc(C2C(C(=O)c3ccco3)=C(O)C(=O)N2c2cc(C)on2)ccc1OCc1ccccc1 (configuration not stated)  0.107%
47. CC1=C(C(=O)Nc2ccccc2)C(c2ccco2)C(C#N)=C(SCC(N)=O)N1 (configuration not stated)  -0.0015%
48. Cc1noc(C)c1-c1ccc2ncnc(NCc3ccc4[nH]ccc4c3)c2c1  -0.183%
49. O=C(Nc1nc2ccc([N+](=O)[O-])cc2s1)c1ccc(S(=O)(=O)N2CCCc3ccccc32)cc1  -0.333%
50. N=C(N)SCc1cccc2ccccc12  -0.359%
51. Cc1csc(-c2nc3ccccc3n2C)n1  -0.542%
52. COc1ccc(NS(=O)(=O)c2ccc(N3CCN(CCO)CC3)c([N+](=O)[O-])c2)cc1  -0.783%
53. CN(C)C(=O)Cn1c(=O)n(S(=O)(=O)c2ccccc2)c2ccccc21  -0.847%
54. O=C(Nc1nnc(-c2ccccc2F)s1)c1ccccc1F  -1.78%
55. CCCC(C(=O)NC1CCCC1)N(C(=O)Cn1nnc(-c2ccc(C)o2)n1)c1cccc(O)c1 (configuration not stated)  -2.43%
56. CC(=O)OC(COc1ccc(F)cc1)Cn1cnc2ccccc21 (configuration not stated)  -2.66%
57. NS(=O)(=O)c1ccc(CCNC(=O)CNC(=O)Cc2ccccc2)cc1  -3.07%
58. CCOc1ccc(C2C3=C(CCCC3=O)N(CC(=O)O)C3=C2C(=O)CCC3)cc1  -3.36%
59. Cc1ccc(C(=O)Nc2sc(Cc3ccc4c(c3)OCO4)c(C)c2C(N)=O)cc1  -3.41%
60. CC(NC(=O)Nc1cccc([N+](=O)[O-])c1)c1ccc2c(c1)OCO2 (configuration not stated)  -3.6%
61. COC(OC)c1ccnc(SCc2ccccc2Cl)n1  -3.61%
62. O=C(Nc1cn(-c2ccccc2)nc1-c1ccccc1)c1ccccc1  -4.06%
63. COc1ccc2nc(SCc3ccccc3)nc(C)c2c1  -4.22%
64. CCOc1ccc(-n2c(SCC(=O)Nc3ccc(OC)cc3)nc3sc4c(c3c2=O)CCN(C)C4)cc1  -4.55%
65. COc1ccc(OC)c(-n2c(-c3ccn[nH]3)n[nH]c2=S)c1  -5.99%
66. C=CCNC(=O)c1ccccc1SCc1c(C)noc1C  -6.81%
67. CCCCN(C)CCCNC(=O)c1cc(-c2cccs2)nc2ccccc12  -6.84%
68. O=C1[C@H]2[C@H]3[C@H](O)[C@H](O)C/C(=N/OCc4ccccc4)[C@H]3CC[C@@H]2C(=O)N1Cc1ccccc1  -7.38%
69. COc1cc(OC)c2c(C)cc(=O)oc2c1C(CCN1CCCCC1)c1ccc(N(C)C)cc1 (configuration not stated)  -9.21%
70. COC(=O)c1ccc(COC(=O)c2cnc(Cl)c(Cl)c2)cc1  -10.6%
71. NS(=O)(=O)c1ccc(NC(=S)NC(=O)c2cccc(Br)c2)cc1  -13.6%
72. COc1ccc(-n2c(-c3ccc(OC)c(OC)c3)n[nH]c2=S)cc1  -14.3%
73. CC(C)C(=O)Nc1ccc(C(=O)NNC(=O)c2cccs2)cc1  -14.7%
74. O=c1cc(O)nc(SCc2ccccc2Cl)[nH]1  -17.3%
75. Cc1c(CC(=O)N2CCN(C(=O)C3COc4ccccc4O3)CC2)c(=O)oc2c(O)c(O)ccc12 (configuration not stated)  -23.7%
76. COc1ccc(-c2csc(Cc3nc(O)cs3)n2)cc1  -23.9%
77. COc1ccc(OC)c(Nc2nc(-c3ccc(O)c(O)c3)cs2)c1  -45.7%
78. c1ccc(Cc2nn3c(Cn4cnc5ccccc54)nnc3s2)cc1  -63.8%

In the case of Clc1ccccc1CSc1nnc(-c2ccco2)c(-c2ccco2)n1, the Potency is reported as 20 µM (active).
In the case of c1ccc(CSc2nnc(-c3ccco3)c(-c3ccco3)n2)cc1, the Potency is reported as 35.5 µM (active).
With Cc1ccc(C(=O)c2c(NC(=O)c3ccccc3)sc(C)c2C)cc1 the Potency was 28.2 µM (active).
COc1ccccc1-n1c(-c2cc(-c3ccco3)[nH]n2)n[nH]c1=S was tested, and the Potency was 50.1 µM (active).
O=C(CC1SC(=Nc2ccccc2)N(Cc2ccccn2)C1=O)Nc1cccc(Cl)c1 (configuration not stated) was tested, and the Potency was 44.7 µM (active).
CCc1ccc(-c2cc(C(=O)NCc3ccco3)c3ccccc3n2)s1 was tested, and the Potency was 31.6 µM (active).
CC(C)(C)c1nnc(NC(=O)C2c3ccccc3Oc3ccccc32)s1 was tested, and the Potency was 2.82 µM (active).
With CC1=C(C(=O)Nc2ccccc2)C(c2cccs2)C(C#N)=C(SCC#N)N1 (configuration not stated) the Potency was 39.8 µM (active).
For Fc1ccc(COc2cccc(-c3n[nH]c(=S)o3)c2)cc1, the Potency was 39.8 µM (active).
CCc1ccc(-c2nn(-c3ccccc3)cc2CSC(=N)N)cc1 was tested, and the Potency was 39.8 µM (active).
With Fc1ccc(OCc2nn3c(Cn4nnc5ccccc54)nnc3s2)cc1 the Potency was 15.8 µM (active).
For CN(C)CCCN(C(=O)c1ccc(S(=O)(=O)N2CCCc3ccccc32)cc1)c1nc2ccc(F)cc2s1, the Potency was 56.2 µM (active).
In the case of CN(C)CCCN(C(=O)c1ccc(S(=O)(=O)N2CCCCCC2)cc1)c1nc2ccc(Br)cc2s1, the Potency is reported as 50.1 µM (active).
For CC(C)(C)C(=O)OCc1nc(-c2ccc(O)c(O)c2)cs1, the Potency was 56.2 µM (active).
For Cn1c(-c2ccco2)nc2cc3ccccc3cc21, the Potency was 56.2 µM (active).
For Cc1ccnc(-n2sc3ccccc3c2=O)n1, the Potency was 2.51 µM (active).
With NS(=O)(=O)c1ccc(CCNC(=S)Nc2ccc(S(N)(=O)=O)cc2)cc1 the Potency was 20 µM (active).
NS(=O)(=O)c1ccc(NC(=S)Nc2ccc(Br)c(Cl)c2)cc1 was tested, and the Potency was 56.2 µM (active).
NS(=O)(=O)c1ccc(NC(=S)NNC(=O)c2cccs2)cc1 was tested, and the Potency was 15.8 µM (active).
